Inconclusive results are not listed. A call without a number means that no potency is given here. Activity calls are given as the source filed them. The call rests on the fitted dose curve; in most records, active means well fitted cell-killing curve with a large enough effect in the repeat runs; inconclusive means weak or mixed curves; inactive means no such curve, though single readings can be large or run the other way.
Assay: qHTS assay to identify small molecule antagonists of the androgen receptor (AR) signaling pathway - cell viability counter screen (AID 743033; further: nearly all actives have a fitted effect of over 45% in size)
Details: AR-bla HEK293 viability, CellTiter-Glo luminescence, 16 h; series mostly up to 58.5 µM
From the text: National Center for Advancing Translational Sciences [NCATS]
NIH Chemical Genomics Center [NCGC]
U.S. Environmental Protection Agency [EPA]
National Institutes of Environmental Health Sciences [NIEHS]
National Toxicology Program [NTP]
U.S. Food and Drug Administration [FDA]
Androgen receptor (AR), a nuclear hormone receptor, plays a critical role in AR-dependent prostate cancer and other androgen related diseases. Endocrine disrupting chemicals (EDCs) and their interactions with steroid hormone receptors like AR may cause disruption of normal endocrine function as well as interfere with metabolic homeostasis, reproduction, developmental and behavioral functions. To identify the compounds that inhibit AR signaling, GeneBLAzer AR-UAS-bla-GripTite cell line (Invitrogen, Carlsbad, CA, USA) containing a beta-lactamase reporter gene under control of an Upstream Activator Sequence (UAS) stably integrated into HEK293 cells was used to screen the Tox21 10K compound library. The cytotoxicity of the Tox21 compound library against the AR-bla cell line was tested in parallel by measuring the cell viability using CellTiter-Glo assay in the same wells.
Tox21 Assay Protocol Summary:
AR-bla cells were dispensed at 2,000 cells/5 uL of assay medium per well into black wall/clear-bottom 1536-well plates using a Multidrop Combi (ThermoFisher Scientific, Waltham, MA) dispenser. After the assay plates were incubated at a 37C and 5% CO2 for 4 hr, 23 nL of compounds dissolved in DMSO, positive controls or DMSO only was transferred to the assay plate by a Pintool station (Kalypsys, San Diego, CA), followed by addition of 1 uL of agonist (R1881) in culture medium using a Bioraptr Flying Reagent Dispenser (FRD) workstation (Beckman Coulter, Indianapolis, IN, USA). The plates were incubated at a 37C and 5% CO2 for 16 h. After 1 uL of LiveBLAzerTM B/G FRET substrate was added using a Bioraptr FRD, the plates were incubated at room temperature for 2 h and fluorescence intensity was measured by an Envision plate reader (PerkinElmer, Shelton, CT). For cell viability readout that measures cytotoxicity, 4 ul/well of CellTiter-Glo reagent was added into the assay plates using a Bioraptr FRD. After 30 min incubation at room temperature, the luminescence intensity in the plates was measured using a ViewLux (PerkinElmer) plate reader.
In the case of `C#C[C@]1(O)CC[C@H]2[C@@H]3CCC4=CC(=O)CC[C@@H]4[C@H]3CC[C@@]21C`, the Potency is reported as “inactive”. With `O=C(OCCOCCOC(=O)c1ccccc1)c1ccccc1` the Potency was “inactive”. With `CCCC(C)=O` the Potency was “inactive”. For `C=C(C)C(=O)OCCOCCOCCOC(=O)C(=C)C`, the Potency was “inactive”. With `CCN(CC)c1ccc(C(=O)c2ccccc2C(=O)O)c(O)c1` the Potency was “inactive”. In the case of `CCCCC(CC)COC(=O)C(C#N)=C(c1ccccc1)c1ccccc1` (stereo not given), the Potency is reported as “inactive”. With `CCCCCCCCCCCCCCO` the Potency was “inactive”. With `CC(=O)Nc1ccccc1` the Potency was “inactive”. With `CC1=CCC2CC1C2(C)C` (stereo not given) the Potency was “inactive”. In the case of `Cc1ccc(S(N)(=O)=O)cc1`, the Potency is reported as “inactive”. For `CCCCCCCCCCCCCCCO`, the Potency was “inactive”. With `O=C(O)CCCCCCCCCCC(=O)O` the Potency was “inactive”. With `O=C(O)c1cc(C(=O)O)cc(S(=O)(=O)O)c1` the Potency was “inactive”. In the case of `Nc1ccccc1[N+](=O)[O-]`, the Potency is reported as “inactive”. With `O=S(=O)(O)c1ccc2ccccc2c1` the Potency was “inactive”. In the case of `c1ccc(OCCOc2ccccc2)cc1`, the Potency is reported as “inactive”. For `COc1ccc(Nc2ccccc2)c(C)c1`, the Potency was “inactive”. For `Cc1cccnc1`, the Potency was “inactive”. In the case of `OC[C@H]1O[C@@](CO)(O[C@H]2O[C@H](CO)[C@@H](O)[C@H](O)[C@H]2O)[C@@H](O)[C@@H]1O`, the Potency is reported as “inactive”. In the case of `O=C(O)c1cc(=O)c2c(OCC(O)COc3cccc4oc(C(=O)O)cc(=O)c34)cccc2o1`, the Potency is reported as “inactive”. For `C=C(C)C(=O)O[C@H]1C[C@@H]2CC[C@@]1(C)C2(C)C`, the Potency was “inactive”. With `O=c1[nH]c(=O)n([C@H]2CCCO2)cc1F` the Potency was “inactive”. For `C=CCOC(=O)c1ccccc1C(=O)OCC=C`, the Potency was “inactive”. For `CC(=O)CC(=O)Nc1ccccc1C`, the Potency was “inactive”. In the case of `ON=C1CCCCC1`, the Potency is reported as “inactive”. With `FC(F)(F)c1ccc(Cl)c(Cl)c1` the Potency was “inactive”. For `O=c1[nH]nnc2ccccc12`, the Potency was “inactive”. In the case of `O=C(O)c1ccc2c(c1)C(=O)OC2=O`, the Potency is reported as “inactive”. With `CCCSc1ccc2nc(NC(=O)OC)[nH]c2c1` the Potency was “inactive”. In the case of `O=C(O)c1ccccc1C(c1ccc(O)cc1)c1ccc(O)cc1`, the Potency is reported as “inactive”. In the case of `CC1=C(C)S(=O)(=O)CCS1(=O)=O`, the Potency is reported as “inactive”. In the case of `CCN(CC)CCCC(C)Nc1ccnc2cc(Cl)ccc12` (stereo not given), the Potency is reported as “inactive”. With `OCCOCCOCCO` the Potency was “inactive”. In the case of `OCc1cccnc1`, the Potency is reported as “inactive”. With `O=C(O)CC(C(=O)O)C(CC(=O)O)C(=O)O` (stereo not given) the Potency was “inactive”. In the case of `O=C(Oc1ccccc1)c1ccccc1`, the Potency is reported as “inactive”. In the case of `CCCCCCCCC/C=C/CC1CC(=O)OC1=O` (stereo not given), the Potency is reported as “inactive”. With `O=P(OC(CCl)CCl)(OC(CCl)CCl)OC(CCl)CCl` the Potency was “inactive”. For `CCCCC(CC)CO` (stereo not given), the Potency was “inactive”. With `CSCCC=O` the Potency was “inactive”.
